From PubChem
Sampled rows, rich in hits. Any-hit rate of the full collection: about 5.3%.
HIF act = HIF pathway transcriptional activation. U2OS HRE-luciferase reporter, luminescence; normalized: DMSO 0%, desferrioxamine 100%. activation, % at 7.5 µM (by protocol). 300,000 compounds, 0.32% hits. AID 1910;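 active = mean activation of at least 10% of the iron chelator positive control signal, with at least half of replicates also reaching 10%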
SUMO Mot1 rescue = inhibitors of SUMOylation pathway: yeast Mot1-301 growth rescue | S. cerevisiae Mot1-301 growth rescue, ATP luminescence, 38.5C; percent above DMSO median, 100 means doubled | 320,000 compounds, 1% hits | growth rescue, % at 18.8 µM;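 active = every valid replicate shows activation above 250% relative to neutral control wells; inactive = the rest, any valid replicate at or below 250%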
ALR H2O2 inh = inhibitors of human sulfhydryl oxidase ALR. purified ALR, DTT oxidation, H2O2 HRP-luminol luminescence. inhibition, % (no concentration beside the values). 290,000 compounds, 3.8% hits;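 active = mean replicate inhibition above about 79%, with every replicate also reaching it, limit read from the data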
Target sequence (P55789 whole entry, looked up): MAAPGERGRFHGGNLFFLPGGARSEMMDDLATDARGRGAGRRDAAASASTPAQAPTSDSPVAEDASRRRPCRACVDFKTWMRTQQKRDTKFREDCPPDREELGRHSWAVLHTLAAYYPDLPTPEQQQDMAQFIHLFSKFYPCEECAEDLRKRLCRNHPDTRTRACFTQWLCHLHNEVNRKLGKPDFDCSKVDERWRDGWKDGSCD
M18AAP inhibitor = PfM18AAP enzyme inhibition. AID 1822. recombinant PfM18AAP, H-Glu-NHMec fluorogenic cleavage. 290,000 compounds, 1.2% hits. inhibition, % at 7.35 µM;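 active = inhibition above the campaign mean inhibition over all tested compounds plus 3 SD, cut at about 28% in these data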
Mot1 SUMO dose = inhibits SUMO pathway, affecting Mot1-301 yeast growth. shares compounds with SUMO Mot1 rescue. S. cerevisiae Mot1-301 galactose growth, ATP luminescence, 24 h; -100 = growth of slx-deleted rescue strain. growth activity, percent, % at 42 µM. 2,300 tested, under 10 active. AID 493004;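 active = Signal drops as the depositor expects, and the fitted half-maximal dose is no more than ten times the top valid tested dose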;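 note: more negative values mean stronger growth rescue toward the control strain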
Each line names hits and unclear results; the compound was inactive in the other large screens (follow-up assays come after a bar, where shown).

COCCCn1c(=O)c2ccccc2n(Cc2ccccc2C)c1=O	SUMO Mot1 rescue 454.8 | Mot1 SUMO dose inactive
O=C(COc1ccc(-n2cnnn2)cc1)NCCc1ccc(F)cc1	SUMO Mot1 rescue active | Mot1 SUMO dose inactive
Cc1ccc(N2CN(CCc3ccccc3)CNC2=S)cc1	SUMO Mot1 rescue 419 (no result: HIF act) | Mot1 SUMO dose inactive
COc1cc(OC)cc(-c2c(C#Cc3ccsc3)c3cc(-c4cccc5[nH]cc(C=O)c45)ccc3n2C)c1	none (no result: HIF act, M18AAP inhibitor)
Cc1ccnc(NC(=O)CNC(=O)c2ccc(Br)o2)c1	SUMO Mot1 rescue 492.9 (no result: M18AAP inhibitor) | Mot1 SUMO dose inactive
Cc1cc(C)c[n+](-c2[nH]c(=O)sc2/C=N/N=C(\N)[S-])c1	none
N#Cc1ccccc1NC(=O)CN(Cc1ccccc1)Cc1ccccc1	none
Clc1cccc(/C=N/N2CCN(Cc3ccccc3)CC2)c1	none
COc1cccc(CC(=O)OCC(=O)c2cc(OC)c(OC)c(OC)c2)c1	none (no result: HIF act, ALR H2O2 inh, M18AAP inhibitor)
Cc1cc(C)cc(-n2ncc3c2CCCC3NC(=O)c2cc(C)[nH]n2)c1 (stereo not given)	SUMO Mot1 rescue 640.9 | Mot1 SUMO dose inactive
C=CCOc1ccccc1CN1CCCC(CCC(=O)N(C)CCc2ccccn2)C1 (stereo not given)	SUMO Mot1 rescue 682 | Mot1 SUMO dose inactive
Cc1ccc2nc(NC(=O)Cn3cc4c(n3)CCCCC4)sc2c1	none (no result: ALR H2O2 inh)
CCOC(=O)c1ccccc1NC(=O)CSc1ccc(-c2ccccn2)nn1	SUMO Mot1 rescue 783 | Mot1 SUMO dose inactive
c1ccc(Cn2nnc3ccccc32)cc1	none
O=C(NC1CCC(O)CC1)c1cccnc1Sc1ccccc1Cl (stereo not given)	none
CC(=O)Nc1ccc(NC(=S)NC(=O)c2ccc([N+](=O)[O-])cc2)cc1	none
CCCNC(=O)c1ccccc1NC(=O)c1ccc2c(c1)NC(=O)C(C)S2 (stereo not given)	none
CC1(C)NC(=O)N(CC(=O)O)C1=O	SUMO Mot1 rescue 574 | Mot1 SUMO dose inactive
CC(C)(C)NC(=O)CN(C(=O)CCC(=O)Nc1nccs1)c1ccc2c(c1)OCCO2	SUMO Mot1 rescue 543 (no result: ALR H2O2 inh) | Mot1 SUMO dose inactive
COc1cc(/C=N/NC(=O)c2cccnc2)ccc1OCC(=O)N1CCOCC1	SUMO Mot1 rescue 768 | Mot1 SUMO dose inactive
Cn1c(N)c(C(=O)COC(=O)/C=C/c2ccc(Cl)c(Cl)c2)c(=O)n(C)c1=O	none (no result: HIF act, ALR H2O2 inh, M18AAP inhibitor)
COc1cc(C(C2=C(O)CC(C)(C)CC2=O)C2C(=O)CC(C)(C)CC2=O)cc(OC)c1OC (stereo not given)	SUMO Mot1 rescue 658 | Mot1 SUMO dose inactive
CCC(=O)c1ccc(OCC(=O)OCC(=O)Nc2c(C)n(C)n(-c3ccccc3)c2=O)cc1	none (no result: M18AAP inhibitor)
COC(=O)c1cc(NS(=O)(=O)c2ccc(F)cc2)ccc1N1CCOCC1	none
O=C(N1CCOCC1)C1(S(=O)(=O)c2ccccc2)CC=CC1	SUMO Mot1 rescue 639 | Mot1 SUMO dose inactive
O=C(NNC(=O)c1ccc(-n2cncn2)c([N+](=O)[O-])c1)c1ccc(Cl)cc1	SUMO Mot1 rescue 672 (no result: M18AAP inhibitor) | Mot1 SUMO dose inactive
Cc1nc(-c2ccncc2)sc1C(=O)Nc1ccc(Br)cc1	SUMO Mot1 rescue 744.7 | Mot1 SUMO dose inactive
COCCOc1ccc(C(F)(F)F)cc1NC(=O)CN1C(=O)NC(C)(c2ccc3c(c2)OCO3)C1=O (stereo not given)	none (no result: M18AAP inhibitor)
COc1cccc(C2CC(c3cccc(NS(C)(=O)=O)c3)=NN2C(=O)c2ccccc2)c1OC (stereo not given)	SUMO Mot1 rescue 387 | Mot1 SUMO dose inactive
NC(=O)c1cccc2cc3ccccc3cc12	SUMO Mot1 rescue 625 | Mot1 SUMO dose inactive
c1coc(C2Nc3ccccc3C3OCCC23)c1 (stereo not given)	none
CC1CC(C)CN(CCCNC(=O)c2ccc3c(c2)N(Cc2ccccc2)C(=O)c2ccccc2S3=O)C1 (stereo not given)	none
CCn1nc(C)cc1C(=O)N1CCCC(Nc2ccc(F)c(F)c2)C1 (stereo not given)	none
CCC(C)NC(=O)c1ccc(CSc2nc3ccncc3n2Cc2ccc(F)cc2)cc1 (stereo not given)	none
CCNC(=O)COc1ccc(S(=O)(=O)Nc2ccccc2)cc1	SUMO Mot1 rescue 798 | Mot1 SUMO dose inactive
O=C(O)COc1ccc(=O)n(-c2ccccc2)n1	SUMO Mot1 rescue active | Mot1 SUMO dose inactive
CCc1cc(/C(Cc2ccccn2)=N\O)c(O)cc1O	SUMO Mot1 rescue 486 | Mot1 SUMO dose inactive
COc1ccc(CCNC(=O)c2ccc3c(c2)NC(=O)C(C(C)C)N3)cc1OC (stereo not given)	none
